Screening results: PubChem BioAssay, National Center for Advancing Translational Sciences (NCATS)
uPA generation – cell surface uPA generation inhibition; cell surface uPA generation assay, qHTS; Potency, µM (highest dose often 38.3 µM), most hits filed as inhibitors; 330,000 compounds, 0.31% hits; AID 540303; active = well fitted inhibition curve with a large enough effect; inconclusive = small, poorly fitted or top-dose-only effect; inactive = no such curve, though single readings can be large or run the other way; tested in mouse RAW 264.7 cells; note: nearly all actives have a fitted effect of over 55% in size
HT1080 IDH1KD tx – HT-1080 IDH1 knockdown cell toxicity (counter line). HT-1080 IDH1 knockdown viability, ATP luminescence, 48 h. 360,000 compounds, 2% hits. Potency, µM (doses to about 46.1 µM), most hits filed as cytotoxic. AID 686971
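Assay cells: HT-1080 with IDH1 knockdown, 750 per well, RPMI/5% FBS. Exposure: 48 h at 37 °C following 2 h pre-incubation. Read: CellTiter-Glo luminescence; fitted concentration-response, curve class assigned.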
IL-1B inflam inh – inhibitors of inflammasome signaling (IL-1 beta secretion); 360,000 compounds, 4.7% hits; THP-1 LPS/ATP IL-1B secretion, AlphaLISA, 16 h; active compounds read low; activity change, % at 57.5 µM; in the data active = activity change below about -50%; inconclusive = mostly about -30% to -49%
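Secreted IL-1B measured by AlphaLISA bead assay after 16 h compound exposure of THP-1 cells; compounds (final up to 57.5 uM) added 1 h before LPS (250 ng/mL) and ATP (1.25 mM) stimulation; lower signal means less secretion.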
DT40 TDP1 no CPT – qHTS for Inhibitors of human tyrosyl-DNA phosphodiesterase 1 (TDP1): qHTS in cells in absence of CPT; DT40 Tdp1-/- hTDP1 cells, no CPT, ATP luminescence, 48 h; Potency, µM (doses to about 46.2 µM), hits mostly inhibitors; 420,000 compounds, 15% hits; AID 686978, 2013; note: nearly all actives have a fitted effect of over 55% in size
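Growth of hTDP1-complemented DT40 Tdp1-knockout cells is measured by ATP luminescence after at least 48 hr compound exposure at 37 °C, with DMSO substituting for the 20 nM CPT used in the parallel screen.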
DT40 TDP1 CPT – growth inhibition of DT40 Tdp1-/-;hTDP1 cells with camptothecin (screen for TDP1 inhibitors). chicken DT40 Tdp1-/-;hTDP1 cells + 20 nM CPT, ATP luminescence, 48 h. Potency, µM (doses to about 46.2 µM), usual class: inhibitors. 420,000 compounds, 12% hits; note: nearly all actives have a fitted effect of over 55% in size
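Chicken DT40 Tdp1-/- cells complemented with human TDP1, 400 cells/well, exposed to compounds plus 20 nM camptothecin for at least 48 h at 37 C; viability read as ATP content by CellTiter-Glo luminescence.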
HT1080-NT tox – kills 2HG-producing HT-1080-NT fibrosarcoma cells; Potency, µM (doses to about 46.1 µM), hits mostly cytotoxic; HT-1080-NT fibrosarcoma viability, CellTiter-Glo ATP luminescence, 48 h; 360,000 compounds, 1.6% hits;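 note: NT is the 2HG producing partner of a matched IDH1 knockdown line; nearly all actives have a fitted effect of over 55% in size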
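Toxicity toward the 2HG-producing NT line was scored as %Activity, normalised to DMSO and no-cell wells, from CellTiter-Glo luminescence after 48 hours' treatment.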
A number is an active result; . = inactive; ? = inconclusive; / = no result shown; ! = not confirmed by another sample; [ ] = remark or other dose. Most compounds without a hit are left out; they make up all but 19% or so of the library. Unless noted, calls come from the whole dose curve; as a rule, active = well fitted curve in the direction sought with a large enough effect; inconclusive = small, poorly fitted or top-dose-only effect, or another doubt; inactive = no such curve, though single readings can be large; an effect the other way counts as inactive or inconclusive.

SMILES	uPA generation	HT1080 IDH1KD tx	IL-1B inflam inh	DT40 TDP1 no CPT	DT40 TDP1 CPT	HT1080-NT tox
CCOC(=O)c1ncn2c1CN(C)C(=O)c1c(I)cccc1-2	/	/	/	.	.	/
COc1ccc(C(=O)CN2CCOCC2)cc1	/	/	/	.	.	/
COC(=O)C1=C(c2ccc(Cl)c(C(F)(F)F)c2)C[C@@H]2CC[C@H]1N2C(=O)NCCOc1ccccc1	?	.	-80.8	16.4µM	?	?
O=S(=O)(c1ccc(Nc2ccc(-c3ccc4c(c3)OCCO4)nn2)cc1)N1CCCC1	?	?	.	?	?	16µM
Cc1ccc([N+](=O)[O-])cc1	.	.	.	.	.	.
O=C(O)[C@H]1[C@H]2CN[C@H](C(=O)O)[C@H]21	/	/	/	.	.	/
Cc1ccc(C2=NC(C)(C)N3C2C3c2ccc([N+](=O)[O-])cc2)cc1 (stereo not given)	.	.	.	21µM	?	.
Brc1ccc2c(c1)-n1nncc1CN(CC1CCCCC1)C2	/	.	.	.	.	.
COc1cc(Br)cc(CN2CCN(C)CC2)c1O	/	.	.	.	.	.
CC(=O)OC1CCC2(C)C(CCC3C4CC(N5CC5)C(C(C)=O)C4(C)CC(=O)C32)C1 (stereo not given)	.	.	.	15µM	12µM	.
C[C@H]1CN([C@@H](C)CO)C(=O)c2cc(-c3cccnc3)cnc2O[C@H]1CN(C)Cc1ccc(Oc2ccccc2)cc1	/	.	.	?	?	.
CN(C)CC1CSCCC1(O)c1cccc(Cl)c1 (stereo not given)	.	.	.	.	.	.
CC1(C)CSC(=NCc2ccccc2)N1	.	.	.	.	.	.
COc1ccc(NS(=O)(=O)c2ccc3c(c2)oc(=O)n3C)cc1Cl	.	.	.	16µM	13µM!	.
COC(=O)C1=C(c2ccc(F)cc2OCc2ccccc2)C[C@@H]2CC[C@H]1N2C(=O)N1CCC(C)CC1	.	?	.	?	?	?
Clc1ccccc1CNC1CN2CCC1CC2 (stereo not given)	.	.	.	.	?	.
CC[C@H]1C2CC3[C@@H]4N(C)c5ccccc5[C@]45C[C@@H](C2[C@H]5O)N3[C@@H]1O (stereo not given in full)	/	/	/	.	.	/
NNC(N)=O	.	.	.	.	.	?
COc1cccc(NC(=S)NC(=O)c2cncc(Br)c2)c1	?	.	.	?	.	.
COc1ccc(/C=C/C(=O)NC(=S)NCCc2ccc(OC)c(OC)c2)cc1	.	10µM	.	?	?	11µM
CCCCCc1cc(O)c2c(c1)OC(C)(C)[C@@H]1CCC(C)=C[C@@H]21	/	/	/	?	21µM	/
Cc1ccc(-n2sc3ccccc3c2=O)cc1	.	?	-103	3.3µM	2.9µM	?
NC1CCc2cc(O)c(O)cc2C1 (stereo not given)	.	.	.	13µM	21µM	.
COC(=O)C1=C(c2cc3ccccc3o2)C[C@@H]2CC[C@H]1N2C(=O)N1CCOCC1	?	?	.	/	3.7µM	23µM
N#CCCn1cc(C(=O)Nc2ccccc2Cl)c(-c2ccc(F)cc2)n1	.	.	.	.	.	.
SMILES	uPA generation	HT1080 IDH1KD tx	IL-1B inflam inh	DT40 TDP1 no CPT	DT40 TDP1 CPT	HT1080-NT tox
COC(=O)C1=C(c2ccc(Cl)c(C(F)(F)F)c2)C[C@@H]2CC[C@H]1N2C(=O)NCc1ccco1	.	.	-65.1	20.6µM	?	.
CN1CC[C@@]2(C)c3cc(O)ccc3N(C)[C@@H]12	?	?	.	7.3µM	5.8µM	23µM
c1cnc(N2CC[C@@]3(CCCNC3)C2)nc1	/	/	/	.	?	/
COc1ccc(-c2ccc3c(c2)CN(C(=O)C(C)(C)C)Cc2cnnn2-3)cc1	/	.	.	?	?	.
CC(NC(=O)c1cc(F)ccc1F)c1nnc2n1CCN(Cc1ccc(-c3ccccc3)cc1)CC2 (stereo not given)	/	/	/	?	.[9.04 µM]	/
C[C@]12N[C@H](Cc3ccccc31)c1ccccc12	.	.	.	?	?	.
Cc1ccc(NC(=O)C2CCCN(C(=O)c3cnn(-c4ccccc4)c3-n3cccc3)C2)cc1 (stereo not given)	/	/	/	18µM	15µM	/
COc1ccc(Cc2nccc3cc(OC)c(OC)cc23)cc1OC	.	?	.	5.8µM	8.2µM	?
NC(=Nc1ccccc1)NN=Cc1c[nH]c2ccccc12	.	?	-109	0.92µM	1µM	?
Cc1ccc(/C=C/C(=O)C2C(=O)c3ccccc3C2=O)cc1	?	.	.	?	16µM	.
CCCCCCCCCCCCCCCC(=O)O[C@@H]1[C@@H](O)[C@@H](O)[C@@H]([C@H](NC(=O)[C@@H]2C[C@@H](CCC)CN2C)[C@H](C)Cl)O[C@@H]1SC	/	/	/	?	24µM	/
CN1[C@@H]2CCC[C@H]1CC(=O)C2	.	.	.	.	.	.
Cc1cccc(N2CCN(C(=O)C3CCN(c4ncnc5c4nc4n5CCCCC4)CC3)CC2)c1C	?	.	.	18µM	18µM	.
Cc1ccc2nc(-c3ccncc3)cc(C(=O)N3CCC4(CC3)OCCO4)c2c1	.	.[9.24 µM]	.	?	.	.
CN(CCOc1ccc(Cl)cc1)C(=O)c1cccc(S(=O)(=O)N2CCN(c3ccccc3)CC2)c1	?	.	.	6.5µM	15µM	.
COc1cc([C@@H]2c3cc4c(cc3C[C@H]3COC(=O)[C@@H]32)OCO4)cc(OC)c1O	/	/	/	0.032µM	0.071µM	/
c1ccc(CN2CCN(Cc3ccc4ccccc4c3)CC2)cc1	.	.	.	16.4µM	18.4µM	.
COC(=O)C1=C(c2ccc3ccccc3c2)C[C@@H]2CC[C@H]1N2C(=O)N1CCCCC1	.	.	.	1.8µM	2.3µM	.
c1ccc(N2[C@@H]3CC[C@H]2c2ccccc2C3)cc1	/	.	.	?	?	.
CCCCCN1C(=O)c2ccccc2[C@@]2(C(=O)OCC)Cc3cc(Cl)ccc3[C@@H]12	/	?	-50	?	?	?
Cc1cccc([N+](=O)[O-])c1	.	.	?	.	.	.
CCOC(=O)[C@]12Cc3cc(C)ccc3[C@H]1N(Cc1ccccc1)C(=O)c1cc(OC)ccc12	/	21µM	-96	21µM	?	?
